According to PubChem BioAssay (Tox21):
Inconclusive results are not listed. Calls of active or inactive are those of the source. Calls follow the shape of the full dose curve. Residues, ends and D or L forms follow the SMILES beside them.

Assay: qHTS assay to identify small molecule agonists of the NFkB signaling pathway - cell viability counter screen (AID 1159515); also: nearly all actives have a fitted effect of over 55% in size
Conditions: NFkB-bla ME-180 viability, CellTiter-Glo luminescence, 5 h; series mostly up to 61 µM
Text: National Center for Advancing Translational Sciences [NCATS]
NIH Chemical Genomics Center [NCGC]
U.S. Environmental Protection Agency [EPA]
National Institutes of Environmental Health Sciences [NIEHS]
National Toxicology Program [NTP]
U.S. Food and Drug Administration [FDA]
Transcription factors and their stimulated target gene expression play pivotal roles across many cellular processes including responses to environmental stimuli. Proper regulation of associated pathways is critical to maintain cell health and function. Constitutive activation of transcription factor pathways has been implicated in tumors as it may block cellular functions such as apoptosis and lead to invasion and metastasis. One important transcription factor that stimulates gene expression in response to cytokines, UV radiation, and other stimuli is nuclear factor-kappa B (NFkB). To measure activation of the NFkB pathway, the CellSensor NFkB-bla ME-180 cell line (Life Technologies, Carlsbad, CA) that stably expresses beta-lactamase reporter gene under the regulation of a NF-kB response element was used. This assay allows measurement of the NFkB pathway activity induced by compounds in a ME-180 cell line. This system quantitates NF-kB activity using a FRET-based assay system where beta-lactamase expression disrupts FRET, allowing for fluorescent measurement of activity. This cell line has been used to screen the Tox21 10K compound library and to identify compounds that induce the NFkB pathway activity. The cytotoxicity of the Tox21 compound library against the NFkB-bla ME-180 cell line was tested in parallel by measuring cell viability using the CellTiter-Glo assay in the same wells.
Tox21 Assay Protocol Summary:
NFkB-bla ME-180 cells were dispensed at 2,000 cells/6 uL of assay medium per well into black wall/clear-bottom 1536-well plates using a Multidrop Combi (ThermoFisher Scientific, Waltham, MA) dispenser. After the assay plates were incubated at 37 C and 5% CO2 for an overnight, 23 nL of compounds dissolved in DMSO, positive controls or DMSO only was transferred to the assay plate by a Pintool station (Kalypsys, San Diego, CA). The assay plates were incubated at 37 C and 5% CO2 for 5 hr. One uL of LiveBLAzer B/G FRET substrate (Life Technologies) was added using a Flying Reagent Dispenser (Aurora Discovery, San Diego, CA) and the plates were incubated at room temperature for 1.5 hr. Fluorescence intensity (405 nm excitation, 460 nm and 530 nm emissions) was measured using an Envision plate reader (PerkinElmer, Shelton, CT). For cytotoxicity, 3 ul/well of CellTiter-Glo reagent was added into the assay plates using an FRD. After 30 min incubation at room temperature, the luminescence intensity was measured using a ViewLux plate reader (PerkinElmer).
For `O=C(c1ccccc1)c1ccccc1`, the outcome was “inactive”.
With `CC(=O)NS(=O)(=O)c1ccc(N)cc1` the outcome was “inactive”.
In the case of `Nc1ccn([C@H]2CC[C@@H](CO)O2)c(=O)n1`, the outcome is reported as “inactive”.
With `Cc1cc(=O)n(-c2ccccc2)n1C` the outcome was “inactive”.
For `Cc1cn([C@H]2C[C@H](N=[N+]=[N-])[C@@H](CO)O2)c(=O)[nH]c1=O`, the outcome was “inactive”.
With `Nc1ccc(O)c(C(=O)O)c1` the outcome was “inactive”.
With `COc1ccc2[nH]cc(CCNC(C)=O)c2c1` the outcome was “inactive”.
In the case of `CNC[C@H](O)c1cccc(O)c1`, the outcome is reported as “inactive”.
In the case of `C[C@]12C=CC(=O)C=C1CC[C@@H]1[C@@H]2[C@@H](O)C[C@@]2(C)[C@H]1CC[C@]2(O)C(=O)CO`, the outcome is reported as “inactive”.
With `CC(=O)OCC(COC(C)=O)OC(C)=O` the outcome was “inactive”.
In the case of `O=C(O)CCC(=O)O`, the outcome is reported as “inactive”.
In the case of `O=C(O)CCCCCCCC(=O)O`, the outcome is reported as “inactive”.
For `CC(O)CO` (stereo not given), the outcome was “inactive”.
With `Cc1cc(=O)[nH]c(=S)[nH]1` the outcome was “inactive”.
With `CCCC(CCC)C(=O)O` the outcome was “inactive”.
With `COC(=O)[C@H](Cc1ccccc1)NC(=O)[C@@H](N)CC(=O)O` (H-Asp-Phe-OMe) the outcome was “inactive”.
For `CC(=O)Nc1nnc(S(N)(=O)=O)s1`, the outcome was “inactive”.
For `O=C(O)c1cccnc1`, the outcome was “inactive”.
With `COc1c2occc2cc2ccc(=O)oc12` the outcome was “inactive”.
In the case of `NC(=O)c1cnccn1`, the outcome is reported as “inactive”.
With `Cc1ccc(C)c(OCCCC(C)(C)C(=O)O)c1` the outcome was “inactive”.
With `NNC(=O)c1ccncc1` the outcome was “inactive”.
With `Cn1cc[nH]c1=S` the outcome was “inactive”.
For `O=C(O)c1[nH]n(-c2ccc(S(=O)(=O)O)cc2)c(=O)c1N=Nc1ccc(S(=O)(=O)O)cc1`, the outcome was “inactive”.
For `NC(N)=O`, the outcome was “inactive”.
For `NC(=O)c1ccccc1O`, the outcome was “inactive”.
In the case of `NS(=O)(=O)c1cc(C(=O)O)c(NCc2ccco2)cc1Cl`, the outcome is reported as “inactive”.
For `CCCC(O)C(CC)CO` (stereo not given), the outcome was “inactive”.
For `O=C(O)CS`, the outcome was “inactive”.
In the case of `O=c1ccc2ccccc2o1`, the outcome is reported as “inactive”.
For `O=S(=O)(O)NC1CCCCC1`, the outcome was “inactive”.
With `Cc1ccccc1C(OCCN(C)C)c1ccccc1` (stereo not given) the outcome was “inactive”.
With `OCCc1ccccc1` the outcome was “inactive”.
For `O=C(O)/C=C\C(=O)O`, the outcome was “inactive”.
With `O=C(O)c1cc(N=Nc2ccc(S(=O)(=O)Nc3ccccn3)cc2)ccc1O` the outcome was “inactive”.
In the case of `Cn1c(=O)c2[nH]cnc2n(C)c1=O`, the outcome is reported as “inactive”.
With `O=C(c1ccccc1)C(O)c1ccccc1` (stereo not given) the outcome was “inactive”.
In the case of `C1N2CN3CN1CN(C2)C3`, the outcome is reported as “inactive”.
In the case of `C/C=C/c1ccc(OC)cc1`, the outcome is reported as “inactive”.
With `CC(O)CN(CCN(CC(C)O)CC(C)O)CC(C)O` (stereo not given) the outcome was “inactive”.
